PAX8 reporter: inhibitors of PAX8-driven TPO luciferase reporter, primary screen, RMG-I cells, single concentration. SteadyGlo, 24 h. inhibition, % at 12.6 µM. hit rate 1.2% among 360,000. AID 652154, 2013;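 active = mean replicate inhibition at least 60% with every replicate also reaching 60%; inconclusive = only one of the two criteria is met; inactive = mean below 60% and not all replicates reaching 60%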;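 also: luciferase light reporting Pax8 driven TPO promoter activity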
Gli-Sufu antag: Gli-Sufu pathway antagonists, primary screen, luciferase luminescence, Sufu-KO-LIGHT cells, uHTS; Sufu-KO-LIGHT fibroblasts, Gli luciferase reporter luminescence; inhibition, % at 5 µM; hit rate 0.74% among 340,000; AID 588413, 2011;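 active = inhibition above about 55%, limit read from the data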
Beta apoptosis: inhibitors of cytokine-induced beta cell apoptosis, primary screen, luminescence. protection from apoptosis, % (test concentration not listed). AID 435005, 2010. hit rate 0.8% among 300,000. INS-1E cytokine-induced death, ATP luminescence, 48 h; percent of positive-control rescue, neutral wells zero;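 active = Every replicate reaches about 75%, or at least half do and their mean reaches it too, limit read from the data; inconclusive = At least half of replicates reach the limit but their mean does not; inactive = Under half of replicates reach the limit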;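 also: higher means more ATP so stronger rescue from cytokine killing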
CSC inhib: cancer stem cell viability inhibitors, primary screen, luminescence; cancer stem cell-like cells viability; inhibition, % at 7.5 µM; hit rate 1.1% among 300,000; in the data active = inhibition above about 75%; inconclusive = no clear call, values can overlap the other calls; tested in HMLE shEcad cells
Mdm2 MdmX PPI: inhibitors of human Mdm2-MdmX association, primary screen, cell-based, luminescence, split luciferase, SaOS-2, uHTS; Protein Mdm4 (Homo sapiens) + E3 ubiquitin-protein ligase Mdm2 (Homo sapiens), …; SaOS-2 split-luciferase Mdm2/MdmX complementation; inhibition, % at 8 µM; hit rate 3% among 330,000;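 active = inhibition of at least 50% at 8 µM in the primary screen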
Target sequence (O15151 whole entry, looked up): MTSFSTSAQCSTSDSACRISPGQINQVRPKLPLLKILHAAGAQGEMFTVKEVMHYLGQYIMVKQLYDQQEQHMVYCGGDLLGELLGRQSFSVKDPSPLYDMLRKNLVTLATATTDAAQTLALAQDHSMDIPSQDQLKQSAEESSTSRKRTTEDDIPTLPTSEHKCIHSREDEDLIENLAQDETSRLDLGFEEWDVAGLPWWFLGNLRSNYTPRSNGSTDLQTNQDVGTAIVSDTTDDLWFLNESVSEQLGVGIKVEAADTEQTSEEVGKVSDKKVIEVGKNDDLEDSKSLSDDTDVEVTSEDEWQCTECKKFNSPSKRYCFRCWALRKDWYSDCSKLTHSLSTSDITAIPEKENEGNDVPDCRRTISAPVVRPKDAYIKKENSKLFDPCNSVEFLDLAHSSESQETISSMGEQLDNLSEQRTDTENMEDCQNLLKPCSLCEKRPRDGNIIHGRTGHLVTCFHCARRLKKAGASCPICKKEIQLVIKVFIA
Target sequence (Q00987 whole entry, looked up): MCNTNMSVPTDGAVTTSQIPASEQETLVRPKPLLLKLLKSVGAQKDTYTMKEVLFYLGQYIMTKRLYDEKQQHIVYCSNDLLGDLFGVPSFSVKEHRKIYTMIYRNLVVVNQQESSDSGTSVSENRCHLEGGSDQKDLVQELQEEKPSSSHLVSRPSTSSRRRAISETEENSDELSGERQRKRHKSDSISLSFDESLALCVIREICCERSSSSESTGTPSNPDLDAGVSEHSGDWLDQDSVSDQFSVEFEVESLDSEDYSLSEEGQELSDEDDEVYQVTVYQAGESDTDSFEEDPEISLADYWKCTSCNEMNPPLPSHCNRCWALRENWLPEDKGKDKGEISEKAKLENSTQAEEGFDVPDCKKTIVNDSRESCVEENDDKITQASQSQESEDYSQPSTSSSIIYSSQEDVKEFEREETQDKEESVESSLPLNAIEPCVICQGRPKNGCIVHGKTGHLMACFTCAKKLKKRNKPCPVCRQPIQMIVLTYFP
Shn3 3UTR inh: reduction of Shn3 3'UTR firefly luciferase signal, primary screen, Schnurri-3 inhibitor project, cell-based, Clone20 osteoblasts, set 2; inhibition, % at 12.5 µM; AID 588674, 2011; Clone20 osteoblast Shn3 3'UTR firefly luciferase, 24 h; hit rate 0.52% among 360,000;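 active = mean inhibition of at least 75% with every replicate also reaching 75%; inconclusive = mean inhibition at least 75% but some replicate below; inactive = mean inhibition below 75%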
Mdm2 MdmX conf: Mdm2-MdmX complex disruptors, retested hits, confirmation, luminescence, single concentration. hit rate 55% among 10,000. Mdm2-MdmX binding, luminescent assay. shares compounds with Mdm2 MdmX PPI. inhibition, % at 8 µM. AID 489028, 2010; in the data active = inhibition above about 40%
FLuc counter: full-length luciferase signal inhibition, confirmation, counter-screen for Mdm2/MdmX interaction inhibitor project, cell-based, single concentration, SaOS-2; shares compounds with Mdm2 MdmX PPI; inhibition, % at 8 µM; SaOS-2 full-length luciferase counterscreen, luminescence; hit rate 77% among 6,200; AID 504607, 2011;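 active = mean inhibition at 8 µM reaching about 37%, which flags the compound as non-specific, limit read from the data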;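 also: p53-null SaOS-2 cells with luciferase driven by a doxycycline-inducible promoter; compound on cells about two nights before reading with doxycycline added after day one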
Of the large screens only hits and unclear results are named; the others gave an inactive call (follow-up assays come after a bar, where shown). Sampled rows, rich in hits. Any-hit rate of the full collection: about 4%.

Cc1cc2nc(-c3ccc(SCC(=O)Nc4nccs4)nc3)[nH]c2cc1C	none (no result: PAX8 reporter, Beta apoptosis, CSC inhib, Mdm2 MdmX PPI)
O=C(Nc1ccc(F)cc1)Nc1sccc1-c1nc2ccccc2s1	Mdm2 MdmX PPI 68 | Mdm2 MdmX conf inactive | FLuc counter 69
COC(=O)c1ccc(-c2csc(NC(=O)c3ccc(S(=O)(=O)N4CCc5ccccc5C4)cc3)n2)cc1	Mdm2 MdmX PPI 51 (no result: CSC inhib) | Mdm2 MdmX conf inactive
C[C@@H]1CCCCO[C@@H](CN(C)S(=O)(=O)c2ccc(F)cc2)[C@@H](C)CN([C@@H](C)CO)C(=O)c2cc(NC(=O)c3ccccc3)ccc2O1	none (no result: Gli-Sufu antag, Beta apoptosis, CSC inhib, Mdm2 MdmX PPI, Shn3 3UTR inh)
Cc1ccc(Cl)cc1Nc1nc(-c2sc(NC(=O)c3ccco3)nc2C)cs1	PAX8 reporter 86, Mdm2 MdmX PPI 81 | Mdm2 MdmX conf inactive
COc1cc(NC(=O)c2cc(-c3ccc4c(c3)OCO4)on2)cc(OC)c1OC	Mdm2 MdmX PPI 59.9 | Mdm2 MdmX conf 42.0 | FLuc counter 39.8
C=C(C)COc1ccc(-c2n[nH]c(C)c2-c2ccc(Br)cc2)c(O)c1	CSC inhib 101.3, Mdm2 MdmX PPI 86.0 (no result: PAX8 reporter) | Mdm2 MdmX conf 56.5 | FLuc counter 50.8
O=C(Nc1cc(F)ccc1F)N1C[C@@H]2[C@H](c3ccccc31)[C@H](CO)N2CC1CCCC1	none (no result: Gli-Sufu antag, Beta apoptosis, CSC inhib, Mdm2 MdmX PPI, Shn3 3UTR inh)
CC(C)(C)c1ccccc1OCC(=O)NCCC(=O)O	none (no result: PAX8 reporter)
CCN1CCN(CCCNC(=O)c2ccc(/C=C3/Oc4ccccc4N(Cc4cccc(C)c4)C3=O)cc2)CC1	Mdm2 MdmX PPI 100 (no result: PAX8 reporter) | Mdm2 MdmX conf inactive
O=C(CCl)Nc1ccc(-c2ccccc2)cc1	Mdm2 MdmX PPI 96 | Mdm2 MdmX conf 99 | FLuc counter 50
CCOC(=O)CNC(=O)c1sc(NC(=O)/C=C/c2ccccc2)nc1C	Mdm2 MdmX PPI 69 | Mdm2 MdmX conf inactive
COc1ccc(/C=N/NC(=O)c2ccc(CN3C(=O)c4cccc5cccc3c45)cc2)cc1O	none
CCc1cc2c(=O)n(Cc3ccco3)c(SCC(=O)NCC3CCCO3)nc2s1 (stereo not given)	none
COc1ccccc1CNCC(O)Cn1c2ccccc2c2ccccc21 (stereo not given)	Beta apoptosis 103, Mdm2 MdmX PPI 90 | Mdm2 MdmX conf 67 | FLuc counter 50
CCN(c1ccccc1)S(=O)(=O)c1ccc(Cl)c(NC(=O)CN2CCCCCC2)c1	Beta apoptosis 104, CSC inhib inconclusive, Mdm2 MdmX PPI 69 | Mdm2 MdmX conf inactive
O=C(c1ccncc1)N1C[C@@H]2[C@H](c3ccccc31)[C@@H](CO)N2C(=O)c1ccccn1	none (no result: Gli-Sufu antag, Beta apoptosis, CSC inhib, Mdm2 MdmX PPI, Shn3 3UTR inh)
COc1ccc(CN(C)C[C@@H]2OCCCC[C@@H](C)Oc3ccc(NS(C)(=O)=O)cc3C(=O)N([C@@H](C)CO)C[C@@H]2C)cc1	none (no result: Gli-Sufu antag, Beta apoptosis, CSC inhib, Mdm2 MdmX PPI, Shn3 3UTR inh)
C[C@@H]1CN([C@H](C)CO)C(=O)c2cc(C#Cc3ccccn3)cnc2O[C@H]1CN(C)CC1CCCC1	none (no result: Gli-Sufu antag, Beta apoptosis, CSC inhib, Mdm2 MdmX PPI, Shn3 3UTR inh)
COc1ccc(-c2csc3ncnc(NCCO)c23)cc1	Mdm2 MdmX PPI 71 | Mdm2 MdmX conf 59 | FLuc counter inactive

Screening data: PubChem, several laboratories
